Active and inactive are the calls of the source. Unless noted, the rule behind the calls is not given here.
Experiments:
[1] = anti-His antibody binders, primary screen, artefact control for SMM control protein annotation, biochemical, small-molecule microarray, 635 nm fluorescence (AID 1128); conditions: anti-His Alexa647 antibody binding, higher = more signal;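 note: score merges feature fluorescence with signal-to-noise for each printed compound spot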
[2] = tested on: Human papillomavirus type 1a E7 protein (residues 1-88); assay: HPV1a E7 small-molecule binders, primary screen, biochemical, small-molecule microarray, residues 1-88, 635 nm (AID 1129); conditions: small-molecule microarray binding, fluorescence 635 nm; higher = more signal
[3] = target: Focal adhesion kinase 1 (Homo sapiens) (UniProt Q05397); assay: small-molecule microarray binders of FAK, primary screen, biochemical, 635/667 nm fluorescence, BSA, DTT (AID 1130); conditions: PTK2 binding, 635 nm fluorescence, higher = more signal;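 note: composite of spot emission at 667 nm and signal to noise over triplicate slides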
Sequence of Focal adhesion kinase 1 (Homo sapiens) (Q05397 whole entry, looked up): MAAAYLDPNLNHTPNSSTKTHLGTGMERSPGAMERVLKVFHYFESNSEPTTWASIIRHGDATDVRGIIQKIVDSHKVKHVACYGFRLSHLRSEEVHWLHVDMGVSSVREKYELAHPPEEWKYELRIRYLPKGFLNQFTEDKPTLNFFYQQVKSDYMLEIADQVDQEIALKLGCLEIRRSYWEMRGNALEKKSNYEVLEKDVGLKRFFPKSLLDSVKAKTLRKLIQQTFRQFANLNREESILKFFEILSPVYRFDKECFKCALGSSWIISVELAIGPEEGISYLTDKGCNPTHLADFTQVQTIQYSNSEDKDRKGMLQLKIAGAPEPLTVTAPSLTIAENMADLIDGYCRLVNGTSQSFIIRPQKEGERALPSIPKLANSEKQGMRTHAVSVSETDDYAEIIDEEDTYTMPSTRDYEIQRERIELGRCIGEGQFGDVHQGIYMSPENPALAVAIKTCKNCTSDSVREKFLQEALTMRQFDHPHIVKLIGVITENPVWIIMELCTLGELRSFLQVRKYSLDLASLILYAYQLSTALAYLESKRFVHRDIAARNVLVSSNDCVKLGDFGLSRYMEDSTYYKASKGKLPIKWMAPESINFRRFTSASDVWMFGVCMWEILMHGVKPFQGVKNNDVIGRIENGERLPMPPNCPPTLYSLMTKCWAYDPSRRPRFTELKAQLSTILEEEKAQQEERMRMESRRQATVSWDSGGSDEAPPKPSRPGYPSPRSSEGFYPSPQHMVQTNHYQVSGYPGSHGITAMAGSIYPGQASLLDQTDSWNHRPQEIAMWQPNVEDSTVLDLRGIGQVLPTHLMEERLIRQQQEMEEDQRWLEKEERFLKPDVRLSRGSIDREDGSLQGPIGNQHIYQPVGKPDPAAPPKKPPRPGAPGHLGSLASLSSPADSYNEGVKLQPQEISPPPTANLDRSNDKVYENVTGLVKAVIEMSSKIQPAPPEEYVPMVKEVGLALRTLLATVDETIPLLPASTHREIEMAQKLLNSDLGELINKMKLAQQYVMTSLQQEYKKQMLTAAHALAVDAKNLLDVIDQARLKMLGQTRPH

[4] = tested on: Fibrinogen (Alexa647-labelled); assay: fibrinogen binders on compound microarrays, profiling panel, artefact control for SMM control-protein annotation, biochemical, small-molecule microarray, 635/667 nm fluorescence (AID 1131); conditions: fibrinogen-A647 binding fluorescence, higher = more signal;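 note: z-score merges 667 nm fluorescence with per-spot signal-to-noise over triplicate slides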
[5] = target: Follistatin (Homo sapiens) (UniProt P19883); assay: follistatin binders on small-molecule microarrays, primary screen, biochemical, small-molecule microarray, 635/667 nm fluorescence (AID 1132); conditions: FST binding, 635 nm fluorescence, higher = more signal
Sequence of Follistatin (Homo sapiens) (P19883 whole entry, looked up): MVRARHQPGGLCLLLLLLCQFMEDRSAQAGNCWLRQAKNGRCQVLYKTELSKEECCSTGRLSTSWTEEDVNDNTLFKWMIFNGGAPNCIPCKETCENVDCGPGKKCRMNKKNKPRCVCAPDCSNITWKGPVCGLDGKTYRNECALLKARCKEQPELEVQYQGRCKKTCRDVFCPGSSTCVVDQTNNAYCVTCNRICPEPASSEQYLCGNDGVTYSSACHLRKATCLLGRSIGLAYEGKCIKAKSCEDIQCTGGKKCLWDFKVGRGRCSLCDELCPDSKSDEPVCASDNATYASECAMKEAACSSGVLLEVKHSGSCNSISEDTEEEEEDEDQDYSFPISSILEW

[6] = target: Fibroblast growth factor 2 (Homo sapiens) (UniProt P09038); assay: FGF2 binders on small-molecule microarrays, primary screen, biochemical, small-molecule microarray, 635/667 nm fluorescence (AID 1133); conditions: small-molecule microarray binding, FGF2, fluorescence 635/667; higher = more signal
Sequence of Fibroblast growth factor 2 (Homo sapiens) (P09038 whole entry, looked up): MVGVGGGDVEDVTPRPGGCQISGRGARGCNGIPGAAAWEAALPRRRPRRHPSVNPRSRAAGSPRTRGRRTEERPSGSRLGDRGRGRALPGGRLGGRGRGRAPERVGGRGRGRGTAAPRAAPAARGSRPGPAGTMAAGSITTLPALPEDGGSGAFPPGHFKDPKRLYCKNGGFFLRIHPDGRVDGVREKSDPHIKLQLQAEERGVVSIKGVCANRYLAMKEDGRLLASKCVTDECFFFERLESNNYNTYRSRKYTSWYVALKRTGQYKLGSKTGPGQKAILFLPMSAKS

[7] = mitochondrial membrane potential change in A549 cells, profiling panel, cell-based, JC-1 fluorescence, basal, 24 h, 100 nL (AID 1138); conditions: higher = more signal;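 note: A549 lung adenocarcinoma cells under basal conditions with no added stimulus; test concentration not given here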
[8] = tested on: Lefty1; assay: Lefty1 binders on small-molecule microarrays, primary screen, biochemical, small-molecule microarray, 635/667 nm fluorescence (AID 1139); conditions: small-molecule microarray binding, fluorescence 635/667; higher = more signal
[9] = tested on: wheat germ agglutinin (Triticum aestivum), Alexa647-labelled; assay: wheat germ agglutinin binders on compound microarrays, profiling panel, artefact control for SMM control-protein annotation, biochemical, small-molecule microarray, 635/667 nm fluorescence (AID 1140); conditions: WGA-A647 binding, 635 nm fluorescence, higher = more signal;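 note: score merges 667 nm feature emission with signal to noise over triplicate slides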
[10] = target: Luciferin 4-monooxygenase (Photinus pyralis) (UniProt P08659); assay: firefly luciferase enzyme inhibitors, primary screen, biochemical, luminescence, purified enzyme, 2006 set (AID 1141); conditions: SteadyGlo luminescence, 30 min, higher = more signal, called active from +8 up or from −8 down;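 note: cell-free assay with purified firefly luciferase at 100 ng per well in PBS; test concentration not given here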
Sequence of Luciferin 4-monooxygenase (Photinus pyralis) (P08659 whole entry, looked up): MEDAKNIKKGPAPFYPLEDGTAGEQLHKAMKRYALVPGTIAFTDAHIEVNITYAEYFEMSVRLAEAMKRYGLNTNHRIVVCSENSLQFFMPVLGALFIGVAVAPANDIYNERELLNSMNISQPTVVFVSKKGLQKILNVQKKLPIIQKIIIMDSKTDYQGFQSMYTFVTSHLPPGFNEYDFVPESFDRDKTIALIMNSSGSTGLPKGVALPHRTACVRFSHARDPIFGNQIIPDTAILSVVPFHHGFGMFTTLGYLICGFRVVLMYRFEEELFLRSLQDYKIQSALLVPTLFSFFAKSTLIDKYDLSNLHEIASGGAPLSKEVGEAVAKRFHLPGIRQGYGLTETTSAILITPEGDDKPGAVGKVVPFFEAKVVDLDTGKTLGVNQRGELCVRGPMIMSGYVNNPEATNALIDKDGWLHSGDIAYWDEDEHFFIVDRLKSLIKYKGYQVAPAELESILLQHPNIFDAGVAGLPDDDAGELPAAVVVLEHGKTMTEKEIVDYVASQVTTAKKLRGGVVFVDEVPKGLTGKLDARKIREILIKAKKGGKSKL

[11] = tested on: Wnt5a (protein binding on small-molecule microarray); assay: Wnt5a binders on small-molecule microarray, primary screen, biophysical, 635/667 nm fluorescence (AID 1142); conditions: 635 nm fluorescence, higher = more signal;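 note: fluorescence read at 667 nm with signal to noise per printed feature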
[12] = cell viability in Huh7 cells, primary screen, cytotoxicity control for HCV replication inhibitor project, CellTiter-Glo luminescence, basal, 48 h (AID 1143); conditions: Huh7 HCV replicon, higher = more signal, called active from +8 up or from −8 down;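 note: Huh7 hepatoma cells carrying a hepatitis C replication reporter with no stimulus; test concentration not given here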
[13] = P. aeruginosa biofilm formation inhibitors, primary screen, PAO1 strain, BacTiter-Glo luminescence, LB-PBS (AID 1144); conditions: 12 h, higher = more signal
[14] = CREB reporter modulators without forskolin, primary screen, cell-based, PC12, CRE-LacZ reporter, unstimulated (AID 1145); conditions: no forskolin, luminescence, 4.5 h, higher = more signal, called active from +8 up or from −8 down
[15] = CREB reporter modulators under forskolin, primary screen, cell-based, PC12, CRE-LacZ reporter, forskolin-stimulated (AID 1146); conditions: luminescence, 4.5 h, higher = more signal, called active from +8 up or from −8 down;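 note: PC12 cells with 6xCRE LacZ reporter stimulated by forskolin 10 µM; beta-galactosidase reporter signal reflecting CREB driven transcription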
[16] = target: Streptavidin (Streptomyces avidinii) (UniProt P22629); assay: streptavidin binders on small-molecule microarray, primary screen, artefact control for SMM compound annotation, biophysical, 635/667 nm fluorescence (AID 1147); conditions: streptavidin binding, higher = more signal;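 note: signal reflects streptavidin binding to arrayed compounds as a control protein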
Sequence of Streptavidin (Streptomyces avidinii) (P22629 whole entry, looked up): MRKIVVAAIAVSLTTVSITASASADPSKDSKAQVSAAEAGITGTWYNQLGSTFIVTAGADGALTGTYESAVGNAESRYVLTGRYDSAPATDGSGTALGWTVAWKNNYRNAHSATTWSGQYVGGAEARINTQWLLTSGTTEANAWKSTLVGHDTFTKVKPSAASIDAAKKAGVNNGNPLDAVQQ

[17] = small-molecule binders of probe aInhba, primary screen, biochemical, small-molecule microarray, 635/667 nm fluorescence (AID 1148); conditions: higher = more signal;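 note: score merges 667nm spot fluorescence with signal-to-noise for antibody binding to printed compounds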
[18] = target: Torsin-1A (Homo sapiens) (UniProt O14656); assay: torsin A binders from cell lysate, primary screen, small-molecule microarray, wild-type, 635/667 nm (AID 1149); conditions: COS7 hTOR1A-WT lysate, 635 nm fluorescence, higher = more signal
Sequence of Torsin-1A (Homo sapiens) (O14656 whole entry, looked up): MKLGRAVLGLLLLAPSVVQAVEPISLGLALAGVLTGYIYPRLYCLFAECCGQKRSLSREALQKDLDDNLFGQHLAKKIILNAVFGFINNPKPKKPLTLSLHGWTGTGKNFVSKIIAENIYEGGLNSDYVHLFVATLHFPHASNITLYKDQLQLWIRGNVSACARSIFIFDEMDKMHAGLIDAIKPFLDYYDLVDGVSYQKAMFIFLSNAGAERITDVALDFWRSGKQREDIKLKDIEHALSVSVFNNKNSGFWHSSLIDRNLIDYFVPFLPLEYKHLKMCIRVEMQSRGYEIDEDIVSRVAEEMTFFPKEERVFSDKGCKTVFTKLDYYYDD

[19] = target: Torsin-1A (Homo sapiens) (UniProt O14656); assay: small-molecule binders of mutant TOR1A in lysate, primary screen, cell lysate, small-molecule microarray, COS7 lysate, 635/667 nm fluorescence (AID 1150); conditions: COS7 hTOR1A mutant lysate, 635 nm fluorescence, higher = more signal;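 note: score pools 667 nm emission and signal to noise measuring lysate protein binding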
[20] = tested on: Sonic hedgehog protein (Shh); assay: small-molecule binders of Shh protein, primary screen, biochemical, small-molecule microarray, 635/667 nm fluorescence (AID 1151); conditions: small-molecule microarray binding, 635 nm fluorescence; higher = more signal;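 note: Shh protein binding to compounds spotted on small-molecule microarray slides; score combines spot fluorescence intensity with signal-to-noise across triplicate slides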

Compound	composite z-score [1]	composite z-score [2]	composite z-score [3]	composite z-score [4]	composite z-score [5]	composite z-score [6]	z-score [7]	composite z-score [8]	composite z-score [9]	z-score [10]	composite z-score [11]	z-score [12]	z-score [13]	z-score [14]	z-score [15]	composite z-score [16]	composite z-score [17]	composite z-score [18]	composite z-score [19]	composite z-score [20]
CCCC=C(CCC)[C@@H](NS(=O)(=O)c1cccc2cccnc12)c1ccc(-c2ccccc2)cc1	0.187	1.19	0.638	0.98	0.964	0.512	1.03	1.11	0.745	2.06 (inactive)	0.702	-1.52 (inactive)	0.923 (inactive)	-0.379 (inactive)	0.415 (inactive)	1.42	0.475	0.274	0.371	0.632
[N-]=[N+]=NCc1ccccc1[C@@H]1OC(c2ccc(OCCCO)cc2)=N[C@]1(Cc1ccccc1N=[N+]=[N-])C(=O)N1CCCCC1	1.97	1.24	0.182	0.816	0.845	0.483	0.909	0.082	0.756	-1.61 (inactive)	0.0032	-1.91 (inactive)	-0.166 (inactive)	-0.753 (inactive)	-0.189 (inactive)	1.58	0.329	0.133	1.31	0.0257
COCCOC(=O)N1C(=O)[C@@]2(c3cc(C#CC4(O)CCCCCC4)ccc31)[C@H](C(=O)N1CCN(c3ncccn3)CC1)[C@H]1C(=O)O[C@H](c3ccccc3)[C@H](c3ccccc3)N1[C@@H]2c1ccccc1OCCO	1.29	1.18	1.1	0.821	1.28	1.37	-1.04	0.883	0.321	-0.348 (inactive)	0.329	-2.56 (inactive)	0.884 (inactive)	0.204 (inactive)	1.22 (inactive)	0.0715	0.258	0.835	0.577	1.52
COCCOC(=O)N1C(=O)[C@@]2(c3cc(C#CCCO)ccc31)[C@H](c1ccccc1OCCO)N1[C@H](c3ccccc3)[C@H](c3ccccc3)OC(=O)[C@H]1[C@@H]2C(=O)N1CCCCCCC1	1.35	1.17	0.624	0.857	1.39	1.58	-0.383	1.65	1.14	-0.0558 (inactive)	0.405	-3.64 (inactive)	-1.29 (inactive)	-1.15 (inactive)	0.481 (inactive)	1.31	1.45	1.22	0.34	1.97
CN(C)C(=O)[C@@]1(CCC(=O)OC(C)(C)C)N=C(c2ccc(OCCCO)cc2)O[C@H]1c1ccccc1CN=[N+]=[N-]	2.38	1.17	0.821	1.01	1.29	0.512	0.123	-0.597	1.05	-0.659 (inactive)	0.281	-0.292 (inactive)	-0.0794 (inactive)	0.148 (inactive)	0.27 (inactive)	0.457	0.0857	0.946	1.99	-0.733
Cc1ccc(N2C(=O)c3ccccc3[C@](C)(C(=O)NCc3ccccc3)[C@@H]2c2ccc(CO)cc2)nc1	2.31	-0.27	0.771	-0.887	1.31	0.464	-0.425	-0.0828	0.0023	-1.1 (inactive)	0.135	-2.21 (inactive)	0.493 (inactive)	0.351 (inactive)	-1.32 (inactive)	0.0831	0.0561	0.197	0.185	0.547
C=C(COC)C(=O)CC[C@H](OC(=O)c1cccnc1)c1ccc(CO)o1	0.784	0.113	-0.163	0.978	1.34	1.26	-0.595	1.15	0.264	-0.721 (inactive)	0.196	-0.319 (inactive)	0.312 (inactive)	0.522 (inactive)	0.756 (inactive)	-0.184	0.13	2.19	-0.0291	1.41
COc1cc(NN2C(C(O)c3ccc(I)cc3)C=CC3C(=O)N(c4ccccc4)C(=O)C32)cc(OC)c1OC (stereo not given)	2.4	1.24	0.522	0.993	1.2	0.562	0.235	0.52	1.39	-0.285 (inactive)	0.378	-3.44 (inactive)	-1.28 (inactive)	-0.136 (inactive)	0.0938 (inactive)	0.901	0.233	0.544	0.743	0.325
CC(=O)N1CC(C(O)C2C=CC3C(=O)NC(=O)C3N2Nc2ccc(Cl)cc2Cl)c2ccccc21 (stereo not given)	0.285	1.15	-0.416	0.439	0.772	-0.0113	0.125	-0.216	1.14	-1.4 (inactive)	-0.0061	-0.0847 (inactive)	-0.651 (inactive)	1.21 (inactive)	-0.584 (inactive)	0.543	0.16	-0.291	0.545	-0.123

— PubChem BioAssay
